PubChem BioAssay
Activity calls are given as the source filed them.

Assays:
[1] = binders of probe aFSTL3 on microarray, primary screen, stem cell growth factor project, biochemical, small-molecule microarray, fluorescence 635/667 (AID 1064); settings: higher = more signal;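 further: measures binding of the biotinylated anti-FSTL3 antibody to printed compounds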
[2] = binders from COS7 lysate, DM2A8 probe, primary screen, torsin A project, cell lysate, small-molecule microarray, fluorescence 635/667 (AID 1065); settings: higher = more signal, COS7 lysate expressing mutant human TOR1A
[3] = binders of probe aFGF2 on microarray, primary screen, stem cell growth factor project, biochemical, small-molecule microarray, fluorescence 635/667 (AID 1067); settings: higher = more signal;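 further: measures binding of biotinylated aFGF2 protein to printed compounds on slides; z-score merges feature fluorescence and signal-to-noise across triplicate slides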
[4] = binders of probe aFGF10 on microarray, primary screen, stem cell growth factor project, biochemical, small-molecule microarray, fluorescence 635/667 (AID 1071); settings: higher = more signal;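 further: score merges 667 nm spot intensity and signal to noise from triplicate slides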
[5] = molecular target: Neurogenic locus notch homolog protein 2 (Homo sapiens) (UniProt Q04721); assay: Notch2 binders on small-molecule microarrays, primary screen, biochemical, small-molecule microarray, 635 nm fluorescence, stem cell growth factors (AID 1073); settings: Notch2 binding, higher = more signal
[6] = molecular target: Pro-neuregulin-1, membrane-bound isoform (Homo sapiens) (UniProt Q02297); assay: NRG1 binders on small-molecule microarrays, primary screen, psychiatric disease protein project, biochemical, small-molecule microarray, fluorescence 635/667 (AID 1075); settings: NRG1 binding, 635 nm fluorescence, higher = more signal;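 further: score combines 667 nm spot fluorescence with signal to noise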
[7] = system: Neuregulin-1 EGF-like domain; assay: binders of neuregulin-1 EGF-like domain, primary screen, biochemical, small-molecule microarray, 635 nm fluorescence (AID 1081); settings: small-molecule microarray binding, higher = more signal;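 further: binding of the protein to compounds printed on small-molecule microarray slides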
[8] = FRG1 promoter luciferase signal modulators, primary screen, FRG1 inhibition for FSHD, cell-based, C2C12 myotubes, firefly/Renilla luciferase, luminescence (AID 1084); settings: higher = more signal, called active from +8 up or from −8 down
[9] = binders of probe aFST on microarray, primary screen, stem cell growth factor project, biochemical, small-molecule microarray, fluorescence 635/667 (AID 1086); settings: higher = more signal;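 further: score merges 667 nm fluorescence with signal-to-noise of each printed compound spot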
[10] = binders of probe aHhip on microarray, primary screen, stem cell growth factor project, biochemical, small-molecule microarray, fluorescence 635/667 (AID 1087); settings: higher = more signal;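 further: score merges spot fluorescence at 667nm with spot signal to noise ratio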
[11] = system: PRMT1 (protein arginine N-methyltransferase 1); assay: PRMT1 binders on small-molecule microarrays, primary screen, biochemical, small-molecule microarray, 635 nm fluorescence (AID 1088); settings: small-molecule microarray binding, higher = more signal;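 further: binding of Prmt1 protein to compounds spotted on small-molecule microarray slides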
[12] = yeast growth modulation, basal conditions, primary screen, YJM789 clinical isolate, OD600, 24 h (AID 1089);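 further: growth of clinical yeast isolate S. cerevisiae YJM 789 seeded 1000 cells per well; test concentration not given here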; settings: S. cerevisiae YJM789 growth, higher = more signal, called active from +8 up or from −8 down
[13] = fission yeast growth modulation, primary screen, strain 972, OD600, 24 h, no modulator (AID 1090);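 further: basal condition with compound alone and no growth modifier present; test concentration not given here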; settings: S. pombe 972 growth, higher = more signal, called active from +8 up or from −8 down
[14] = S. cerevisiae growth modulation with rapamycin, primary screen, strain BY4716, OD600, 96 h (AID 1091); settings: higher = more signal, called active from +8 up or from −8 down; further: test concentration not given here
[15] = molecular target: Torsin-1A-interacting protein 2 (Homo sapiens) (UniProt Q8NFQ8); assay: LULL1 binders on small-molecule microarray, primary screen, cell lysate, human LULL1 lysate, 635/667 nm fluorescence (AID 1092); settings: hLULL1 lysate binding, 635 nm fluorescence, higher = more signal;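 further: probe is lysate of COS7 cells overexpressing human LULL1; score merges per-feature 667 nm fluorescence with signal-to-noise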
[16] = E. coli growth modulation, two-sided OD650, primary screen, E. coli filamentation project, strain DRC41, 24 h (AID 1093); settings: OD650, 24 h, higher = more signal, called active from +8 up or from −8 down;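 further: MC1000 strain lacking acrAB efflux and sulA so SOS filamentation is blocked; test concentration not given here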
[17] = small-molecule microarray binders of probe aLefty2, primary screen, biochemical, biotinylated probe, 635/667 nm fluorescence (AID 1094); settings: higher = more signal;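 further: score merges spot fluorescence near 667 nm with spot signal-to-noise ratio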
[18] = system: Noggin (protein binding on small-molecule microarray); assay: Noggin binders on small-molecule microarray, primary screen, biochemical, 635/667 nm fluorescence (AID 1095); settings: 635 nm fluorescence, higher = more signal;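 further: score merges 667 nm feature fluorescence with signal to noise over triplicate slides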
[19] = molecular target: Neurogenic locus notch homolog protein 3 (Homo sapiens) (UniProt Q9UM47); assay: NOTCH3 binders on small-molecule microarray, primary screen, biochemical, 635/667 nm fluorescence (AID 1096); settings: NOTCH3 binding, 635 nm fluorescence, higher = more signal
[20] = small-molecule microarray binders of probe aEGFR, primary screen, biochemical, biotinylated probe, 635/667 nm fluorescence (AID 1097); settings: higher = more signal;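 further: probe is a biotinylated anti-EGFR antibody binding compounds printed on slides; score combines fluorescence near 667 nm and signal to noise of each spot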

Neurogenic locus notch homolog protein 3 (Homo sapiens), sequence (Q9UM47 whole entry, looked up): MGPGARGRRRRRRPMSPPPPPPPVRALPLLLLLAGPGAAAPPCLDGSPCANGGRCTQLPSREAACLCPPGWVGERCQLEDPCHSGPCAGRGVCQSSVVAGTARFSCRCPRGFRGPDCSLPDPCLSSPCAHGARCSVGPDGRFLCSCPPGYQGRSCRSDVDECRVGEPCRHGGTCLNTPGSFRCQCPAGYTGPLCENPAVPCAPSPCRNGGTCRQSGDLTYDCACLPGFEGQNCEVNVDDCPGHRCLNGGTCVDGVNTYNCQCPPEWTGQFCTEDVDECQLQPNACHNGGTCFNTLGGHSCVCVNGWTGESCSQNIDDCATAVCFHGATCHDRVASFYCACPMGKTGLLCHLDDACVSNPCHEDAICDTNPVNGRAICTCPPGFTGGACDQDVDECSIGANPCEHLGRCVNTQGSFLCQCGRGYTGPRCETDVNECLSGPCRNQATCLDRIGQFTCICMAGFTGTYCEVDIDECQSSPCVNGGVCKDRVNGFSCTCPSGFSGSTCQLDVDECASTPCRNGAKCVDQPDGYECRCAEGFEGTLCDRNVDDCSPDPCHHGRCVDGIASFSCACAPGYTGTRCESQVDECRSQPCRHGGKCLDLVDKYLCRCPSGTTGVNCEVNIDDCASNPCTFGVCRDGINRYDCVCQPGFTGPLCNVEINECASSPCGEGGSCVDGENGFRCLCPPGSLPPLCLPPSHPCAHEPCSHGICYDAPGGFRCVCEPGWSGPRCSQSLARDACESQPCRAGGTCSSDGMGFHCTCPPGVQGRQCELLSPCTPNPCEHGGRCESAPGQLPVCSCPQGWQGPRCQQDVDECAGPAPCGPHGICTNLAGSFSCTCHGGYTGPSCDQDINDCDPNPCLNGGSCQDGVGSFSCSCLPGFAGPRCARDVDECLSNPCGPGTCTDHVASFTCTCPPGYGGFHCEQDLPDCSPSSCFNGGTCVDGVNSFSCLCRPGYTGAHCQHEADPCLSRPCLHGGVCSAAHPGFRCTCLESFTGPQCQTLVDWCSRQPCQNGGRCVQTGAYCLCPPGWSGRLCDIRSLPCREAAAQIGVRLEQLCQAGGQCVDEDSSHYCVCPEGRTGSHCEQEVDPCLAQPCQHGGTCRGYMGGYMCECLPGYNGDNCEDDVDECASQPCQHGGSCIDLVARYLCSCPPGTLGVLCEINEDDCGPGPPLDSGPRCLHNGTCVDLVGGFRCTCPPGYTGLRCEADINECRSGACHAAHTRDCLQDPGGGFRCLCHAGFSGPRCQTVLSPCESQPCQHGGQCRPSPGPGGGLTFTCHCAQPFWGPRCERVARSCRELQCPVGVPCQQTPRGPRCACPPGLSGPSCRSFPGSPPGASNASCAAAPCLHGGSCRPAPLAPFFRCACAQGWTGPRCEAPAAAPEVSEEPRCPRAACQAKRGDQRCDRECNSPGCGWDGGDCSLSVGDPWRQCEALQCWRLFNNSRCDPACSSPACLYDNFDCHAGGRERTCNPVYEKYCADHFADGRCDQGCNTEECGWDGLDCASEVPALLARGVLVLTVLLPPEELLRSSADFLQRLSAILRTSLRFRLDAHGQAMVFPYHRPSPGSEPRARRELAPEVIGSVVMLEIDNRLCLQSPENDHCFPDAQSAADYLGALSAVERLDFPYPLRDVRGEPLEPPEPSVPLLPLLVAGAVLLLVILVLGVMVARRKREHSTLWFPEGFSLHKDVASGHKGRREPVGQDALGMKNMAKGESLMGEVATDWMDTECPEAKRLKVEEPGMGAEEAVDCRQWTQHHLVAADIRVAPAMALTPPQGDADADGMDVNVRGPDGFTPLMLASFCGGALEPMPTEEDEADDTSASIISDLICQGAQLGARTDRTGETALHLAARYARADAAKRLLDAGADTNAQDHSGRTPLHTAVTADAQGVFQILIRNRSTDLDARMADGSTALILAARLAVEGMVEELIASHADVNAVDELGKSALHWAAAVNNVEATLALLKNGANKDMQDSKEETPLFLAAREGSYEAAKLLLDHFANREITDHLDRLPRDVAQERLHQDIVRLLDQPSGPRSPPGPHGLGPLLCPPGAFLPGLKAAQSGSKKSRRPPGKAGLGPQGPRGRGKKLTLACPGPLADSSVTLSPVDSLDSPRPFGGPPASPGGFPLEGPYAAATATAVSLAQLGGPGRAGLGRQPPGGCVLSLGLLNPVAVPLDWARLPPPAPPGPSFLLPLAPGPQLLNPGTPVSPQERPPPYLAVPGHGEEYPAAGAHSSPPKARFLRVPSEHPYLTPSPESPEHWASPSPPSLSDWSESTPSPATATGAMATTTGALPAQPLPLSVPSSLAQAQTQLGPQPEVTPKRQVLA
Neurogenic locus notch homolog protein 2 (Homo sapiens), sequence (Q04721 whole entry, looked up, canonical isoform): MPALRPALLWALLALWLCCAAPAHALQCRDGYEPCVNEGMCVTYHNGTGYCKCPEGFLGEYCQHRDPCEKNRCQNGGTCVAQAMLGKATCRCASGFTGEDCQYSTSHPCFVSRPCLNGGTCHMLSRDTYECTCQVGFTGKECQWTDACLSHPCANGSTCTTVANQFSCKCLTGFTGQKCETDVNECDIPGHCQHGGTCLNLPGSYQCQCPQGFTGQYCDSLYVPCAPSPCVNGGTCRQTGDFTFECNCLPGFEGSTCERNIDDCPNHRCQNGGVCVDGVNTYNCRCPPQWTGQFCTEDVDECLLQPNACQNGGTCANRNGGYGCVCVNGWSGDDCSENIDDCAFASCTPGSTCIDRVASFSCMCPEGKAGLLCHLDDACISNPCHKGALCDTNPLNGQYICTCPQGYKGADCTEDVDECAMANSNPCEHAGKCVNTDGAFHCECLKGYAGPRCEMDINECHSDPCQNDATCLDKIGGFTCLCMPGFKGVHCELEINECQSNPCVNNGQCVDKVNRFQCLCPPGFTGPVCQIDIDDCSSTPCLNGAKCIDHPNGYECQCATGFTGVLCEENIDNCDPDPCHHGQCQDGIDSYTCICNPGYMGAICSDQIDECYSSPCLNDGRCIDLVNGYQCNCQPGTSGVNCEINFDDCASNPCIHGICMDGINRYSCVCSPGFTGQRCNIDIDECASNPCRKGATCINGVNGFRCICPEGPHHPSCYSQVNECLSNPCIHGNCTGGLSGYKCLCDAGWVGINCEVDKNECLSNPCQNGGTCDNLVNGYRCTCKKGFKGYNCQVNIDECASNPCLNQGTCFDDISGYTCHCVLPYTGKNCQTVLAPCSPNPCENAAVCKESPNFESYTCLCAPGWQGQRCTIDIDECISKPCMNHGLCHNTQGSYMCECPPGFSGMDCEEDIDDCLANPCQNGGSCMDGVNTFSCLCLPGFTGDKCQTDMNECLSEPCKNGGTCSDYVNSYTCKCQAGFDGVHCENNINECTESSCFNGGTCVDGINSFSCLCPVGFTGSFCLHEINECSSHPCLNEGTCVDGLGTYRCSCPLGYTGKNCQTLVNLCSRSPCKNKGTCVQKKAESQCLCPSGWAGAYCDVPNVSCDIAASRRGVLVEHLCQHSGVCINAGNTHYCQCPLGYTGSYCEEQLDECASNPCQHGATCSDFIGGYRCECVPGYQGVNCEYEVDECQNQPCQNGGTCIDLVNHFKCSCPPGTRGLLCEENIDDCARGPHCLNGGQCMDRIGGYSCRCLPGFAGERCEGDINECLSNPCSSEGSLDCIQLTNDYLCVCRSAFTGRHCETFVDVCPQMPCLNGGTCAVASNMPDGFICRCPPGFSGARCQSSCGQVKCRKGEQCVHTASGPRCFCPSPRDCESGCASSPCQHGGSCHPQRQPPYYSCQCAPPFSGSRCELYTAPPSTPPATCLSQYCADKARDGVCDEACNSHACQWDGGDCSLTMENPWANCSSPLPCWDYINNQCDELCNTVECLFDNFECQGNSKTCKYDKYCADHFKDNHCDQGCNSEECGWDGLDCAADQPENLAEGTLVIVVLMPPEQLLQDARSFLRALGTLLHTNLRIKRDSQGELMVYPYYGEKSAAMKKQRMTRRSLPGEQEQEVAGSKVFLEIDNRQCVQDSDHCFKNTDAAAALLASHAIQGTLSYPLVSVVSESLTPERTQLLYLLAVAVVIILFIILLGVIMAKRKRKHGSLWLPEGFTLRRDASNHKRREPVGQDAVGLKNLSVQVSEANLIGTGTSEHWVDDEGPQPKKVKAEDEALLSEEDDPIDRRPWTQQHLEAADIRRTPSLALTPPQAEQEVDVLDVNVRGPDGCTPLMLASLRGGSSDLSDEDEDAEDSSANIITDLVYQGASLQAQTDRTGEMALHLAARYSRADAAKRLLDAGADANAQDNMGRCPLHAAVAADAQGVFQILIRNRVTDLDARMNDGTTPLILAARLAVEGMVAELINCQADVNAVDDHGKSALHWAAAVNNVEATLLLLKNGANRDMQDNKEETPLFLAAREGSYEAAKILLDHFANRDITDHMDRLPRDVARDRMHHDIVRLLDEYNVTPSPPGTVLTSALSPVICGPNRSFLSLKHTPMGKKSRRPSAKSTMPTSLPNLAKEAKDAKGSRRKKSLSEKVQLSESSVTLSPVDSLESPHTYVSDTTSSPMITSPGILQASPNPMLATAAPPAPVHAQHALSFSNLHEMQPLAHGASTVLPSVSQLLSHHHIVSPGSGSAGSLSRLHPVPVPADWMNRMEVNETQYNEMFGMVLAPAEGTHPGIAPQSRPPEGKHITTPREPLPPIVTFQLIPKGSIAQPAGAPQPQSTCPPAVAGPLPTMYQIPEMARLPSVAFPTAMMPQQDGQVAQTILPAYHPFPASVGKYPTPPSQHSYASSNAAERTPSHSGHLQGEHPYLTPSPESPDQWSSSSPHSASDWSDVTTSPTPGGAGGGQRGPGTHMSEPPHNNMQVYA

Work on `CCCCC(=C=CC[C@H](O)c1cccc(OCCO)c1)C[C@H](O)COCc1ccccc1` yielded a composite z-score [1] of -0.0829, a composite z-score [2] of 0.284 and a composite z-score [3] of -0.112. It also gave a composite z-score [4] of 0.205, a composite z-score [5] of -0.431 and a composite z-score [6] of -0.491. For the same molecule, the composite z-score [7] was 0.794, the z-score [8] was -0.664 (inactive) and the composite z-score [9] was -0.11. The composite z-score [10] was -0.28, the composite z-score [11] was 0.494 and the z-score [12] was -0.646 (inactive). For the same molecule, the z-score [13] was -0.586 (inactive), the z-score [14] was -1.15 (inactive) and the composite z-score [15] was 1.04. For the same molecule, the z-score [16] was 0.338 (inactive), the composite z-score [17] was -0.195 and the composite z-score [18] was -0.0291. It also gave a composite z-score [19] of -0.323 and a composite z-score [20] of -0.154.
`C=CCC(OC(C)=O)[C@@H]1[C@@H](N(Cc2ccc(-c3ccccc3)cc2)C(=O)Cc2ccc(OC)cc2)c2cc(OCCCO)ccc2N1C(=O)c1ccc(-c2ccccc2)cc1` (stereo not given in full) showed a composite z-score [1] of -0.0141, a composite z-score [2] of 0.253 and a composite z-score [3] of -0.0158. The composite z-score [4] was -0.0965, the composite z-score [5] was -0.137 and the composite z-score [6] was 0.275. For the same molecule, the composite z-score [7] was 0.0056, the z-score [8] was -1.24 (inactive) and the composite z-score [9] was 0.0321. The composite z-score [10] was 0.259, the composite z-score [11] was -0.0413 and the z-score [12] was -0.445 (inactive). The z-score [13] was -0.512 (inactive), the z-score [14] was -0.542 (inactive) and the composite z-score [15] was 0.182. The z-score [16] was 1.23 (inactive), the composite z-score [17] was 0.152 and the composite z-score [18] was -0.0829. The composite z-score [19] was -0.255 and the composite z-score [20] was -0.0488.
`COC(=O)[C@@]1(Cc2ccccc2)[C@H]2c3cc(C(=O)N4CCCC4)n(CCO)c3C[C@H]2CN1C(=O)c1ccccc1` gave a composite z-score [1] of 1.35, a composite z-score [2] of 2.52 and a composite z-score [3] of 0.759. For the same molecule, the composite z-score [4] was 0.77, the composite z-score [5] was 1.58 and the composite z-score [6] was 1.62. For the same molecule, the composite z-score [7] was 1.15, the z-score [8] was -0.292 (inactive) and the composite z-score [9] was 2.6. The composite z-score [10] was 0.216, the composite z-score [11] was 0.718 and the z-score [12] was -0.598 (inactive). For the same molecule, the z-score [13] was 1.45 (inactive), the z-score [14] was -1.88 (inactive) and the composite z-score [15] was 2.92. For the same molecule, the z-score [16] was -0.237 (inactive), the composite z-score [17] was 1.35 and the composite z-score [18] was 0.815. The composite z-score [19] was 0.946 and the composite z-score [20] was 0.986.
For `C=C[C@H](C)[C@H](OC(=O)Nc1ccc(SC)cc1)c1ccc(O)c2ccccc12`, the composite z-score [1] was -0.0571, the composite z-score [2] was -0.0235 and the composite z-score [3] was 0.0243. It also gave a composite z-score [4] of -0.624, a composite z-score [5] of -0.718 and a composite z-score [6] of 0.583. The composite z-score [7] was 1.05, the z-score [8] was 2.77 (inactive) and the composite z-score [9] was -0.744. For the same molecule, the composite z-score [10] was -0.268, the composite z-score [11] was 0.214 and the z-score [12] was -21.7 (active). The z-score [13] was -20.8 (active), the z-score [14] was -2.22 (inactive) and the composite z-score [15] was 0.803. For the same molecule, the z-score [16] was 0.949 (inactive), the composite z-score [17] was -0.125 and the composite z-score [18] was 0.174. The composite z-score [19] was -0.673 and the composite z-score [20] was -0.305.
`O=C1OCC=C[C@H]2OC34C=CCN(CCN5CCOCC5)C(=O)[C@H]3N(CCCCCO)C(=O)[C@@H]4[C@@H]12` (stereo not given in full) gave a composite z-score [1] of -0.099, a composite z-score [2] of 0.298 and a composite z-score [3] of -0.128. It also gave a composite z-score [4] of -0.191, a composite z-score [5] of 0.0385 and a composite z-score [6] of -0.0529. For the same molecule, the composite z-score [7] was 1.43, the z-score [8] was 0.401 (inactive) and the composite z-score [9] was -0.452. For the same molecule, the composite z-score [10] was -0.236, the composite z-score [11] was -0.0623 and the z-score [12] was -1 (inactive). The z-score [13] was -0.586 (inactive), the z-score [14] was -0.406 (inactive) and the composite z-score [15] was 2.22. The z-score [16] was -0.0128 (inactive), the composite z-score [17] was -0.0282 and the composite z-score [18] was 0.0316. The composite z-score [19] was -0.255 and the composite z-score [20] was -0.0831.
